The campaign covered roughly 300,000 compounds. About 3,600 (1.2%) were called active. Rule as the data show it: active = activation above about 30% (passing the limit was not always enough); inconclusive = no clear call, values can overlap the other calls. Many of the other results were omitted from the sample, so actives are more common in it than they were. Where a SMILES comes first, the peptide text is derived from it. [ ]: non-standard residue; d: D form. The star is where a group is joined. PhAc = O=C(Cc1ccccc1)*

A short description of this assay: activation of beta-catenin signaling reporter – cell-based, plate reader, single point, primary screen (AID 743398).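 Also: 0% = neutral control wells and 100% = positive control wells.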 Particulars: Wnt/beta-catenin reporter cell assay, activator, at 9.35 µM, stronger effect = higher value.
In the case of `O=C(CCCN1C(=O)C(c2ccccc2)Oc2cccnc21)Nc1ccccc1Br` (centres undefined), the activation was -1.84% (inactive).

For `O=C(O)Cn1cnc2c(NCc3ccccc3)ncnc21`, the activation was -0.517% (inactive).

Regarding `O=C(Cc1ccc(Cl)cc1)c1ccccc1`, the activation is 39.9% (active).

Regarding `CCOC(=O)CNC(=O)N(C)[C@H]1C[C@H]2c3[nH]c4c(-c5ccc6c(c5)OCO6)cccc4c3CCN2C(=O)[C@H]1[C@H](C)O`, the activation is -4.82% (inactive).

With `COc1cccc(-c2cc(CNC(=O)[C@@H](Cc3ccccc3)NC(=O)[C@H]3O[C@@H](n4cnc(C(N)=O)n4)[C@H](O)[C@@H]3O)no2)c1`, the activation is -3.63% (inactive).

On to `COc1cccc(OCc2cc(C(=O)N3CCN(C(=O)c4ccco4)CC3)no2)c1`, for which the activation is 31.4% (active).

Regarding `O=C(CN1CCN(c2ccc(Cl)cc2)CC1)c1ccccc1`, the activation is 0.814% (inactive).

In the case of `Cc1ccc(-c2nc3c(Cl)cc(C(F)(F)F)cn3c2Cc2cccc(Cl)c2)cc1`, the activation is -3.09% (inactive).

As to `C=CCNC(=O)/C=C/c1ccc(C(C)C)cc1`, the activation is 42.6% (active).

Regarding `Cc1csc(NC(=O)c2ccc(C)s2)n1`, the activation was 43.1% (active).

As for `Cc1ccc2c(N)c(C(=O)c3ccccc3)sc2n1`, the activation was 22.1% (inactive).

Consider `O=C(Nc1ccccc1N1CCN(C(=O)c2ccccc2)CC1)c1ccc2c(c1)OCO2`, for which the activation is 1.55% (inactive).

In the case of `COC(=O)c1cc2c(c3c4ccccc4n(S(=O)(=O)c4cccc(C)c4)c13)C(=O)N(Cc1ccccc1)C2`, the activation is -4.66% (inactive).

As for `Cc1cc(OCc2cc(C(=O)NCc3cc(C(C)C)no3)no2)cc(C)c1Cl`, the activation is 40.5% (active).

With `O=C(/C(=C/c1cccc(Cl)c1)c1nc2ccccc2[nH]1)c1ccccc1`, the activation is 27.7% (inactive).

For the compound `Cc1nn(-c2ccccc2)c(-n2cccc2)c1C(=O)O`, the activation is -0.442% (inactive).

Take `CC(C)CNc1cccc2c1S(=O)(=O)N[C@H](C)CO2`: the activation was -4.07% (inactive).

For the compound `COc1cc2ccccc2cc1C(=O)Nc1ccccc1C`, the activation was 38.1% (active).

In the case of `CN(C)C(=O)N1CCN(C(=O)[C@@H](Cc2ccccc2)NC(=O)[C@H]2O[C@@H](n3ccc(N)nc3=O)[C@H](O)[C@@H]2O)CC1`, the activation is -0.987% (inactive).

Consider `Clc1ccc(-c2csc(-c3ccncc3)n2)cc1`, for which the activation was 6.51% (inactive).

On to `Cc1cc2nc(-c3ccc(F)cc3)c(Cc3ccsc3)n2c(C)c1Br`, for which the activation is -0.642% (inactive).

Regarding `CC(C)(C)n1cnnc1Sc1ccc([N+](=O)[O-])cn1`, the activation was 37.4% (active).

Turning to `COc1ccc(Nc2nnc(C)c3ccccc23)cc1`, the activation is 1.79% (inactive).

As to `C#CCN([C@@H](C)C(=O)OCC)S(=O)(=O)c1ccc(Br)cc1F`, the activation was -2.08% (inactive).

`Cc1ccc(S(=O)(=O)NCCC(=O)Nc2ccc(C)c(Cl)c2)cc1C`: the activation is -1.93% (inactive).

Take `CN(C)c1ccnc2sc(C(=O)c3ccccc3)c(N)c12`: the activation was 79.3% (active).

`Cc1nonc1NC(=O)c1oc2ccccc2c1C`: the activation was 8.7% (inactive).

Consider `Cc1cc(C)n2c(Nc3c(C)cccc3C)c(CCc3ccccc3)nc2n1`, for which the activation was -1.15% (inactive).

As to `OCCC#Cc1ccc(N2C(c3ccsc3)=Cc3ccc(F)cc3C2c2c[nH]c3ccccc23)cc1` (centres undefined), the activation was -4.42% (inactive).

On to `Cc1c(C(=O)NCC2CCCO2)sc2nc(-c3ccccc3)cn12` (centres undefined), for which the activation is 8.78% (inactive).

Turning to `Nc1ccn([C@@H]2O[C@H](C(=O)N[C@H]3CCCCNC3=O)[C@@H](O)[C@H]2O)c(=O)n1`, the activation is -3.4% (inactive).

On to `CCOC(=O)c1cccc(NC(=O)CCOc2ccccc2)c1`, for which the activation is -0.119% (inactive).

Turning to `CC(=O)Oc1ccc(Cn2c(C)c(C(=O)NCc3ccc(C#N)cc3)sc2=O)cc1`, the activation was -1.94% (inactive).

Take `Cc1nc(NC(=O)C(C)(C)C)sc1[N+](=O)[O-]`: the activation was -2.63% (inactive).

On to `C=CCSc1nc2ccccc2[nH]1`, for which the activation was 0.251% (inactive).

Take `C=CCOc1ccc(/C=C2/C(=O)ON=C2C)cc1OCC`: the activation is -0.78% (inactive).

`Cc1ccc(NC(=O)c2csc3c2CCCC3)cc1`: the activation is 33.5% (active).

Regarding `CC1(C(=O)Nc2cccnc2)Cc2c(-c3ccccc3)ccnc2O1` (centres undefined), the activation was -1.45% (inactive).

Regarding `COc1cccc(C(O)c2nc3ccccc3n2C)c1` (centres undefined), the activation is 47.8% (active).

For `CCc1nc(SCC(=O)NNC(=O)c2ccc(C)cc2)c2ccccc2n1`, the activation was -1.15% (inactive).

On to `COc1cccc(OCC(=O)NCCS(=O)(=O)N2CCN(c3ccccc3)CC2)c1`, for which the activation was -0.863% (inactive).

Turning to `COc1cc(C(O)c2nc3ccccc3n2C)cc(OC)c1OC` (centres undefined), the activation is -0.72% (inactive).

Consider `CC(C)C[C@@H](NC(=O)[C@H]1CCCN1C(=O)Cc1ccccc1)C(N)=O` (PhAc-[dP]-[dL]-NH2), for which the activation is 0.192% (inactive).

Take `O=C(Cn1c(=S)nc2ccccn21)N1CCc2ccccc2C1`: the activation was 17.7% (inactive).

Consider `Cn1c(=NC(=O)c2cnccn2)sc2ccccc21`, for which the activation was 40.5% (active).

Turning to `CCCCc1c(-c2ccc(Cl)cc2)ncn1CCc1ccccc1OC`, the activation was -10.4% (inactive).

Turning to `O=C(NC1CCCCC1)c1cc(C2CC2)on1`, the activation is 24.8% (inactive).

As for `COc1ccc(F)cc1S(=O)(=O)N1CCCCC1`, the activation was -0.652% (inactive).

`CC(C)CCNC(=O)c1[nH]c(C(F)(F)F)nc1-c1ccccc1`: the activation is -0.284% (inactive).

Regarding `Cc1ccc(C(=O)NNC(=O)c2ccc3c(c2)OCCO3)cc1`, the activation was 43.9% (active).

`COC(=O)c1sccc1NC(=S)Nc1ccc(C)cc1`: the activation was 12.9% (inactive).

Regarding `O=C(CCc1ccc(O)cc1)NN=Cc1cc(Br)ccc1O`, the activation was -2.84% (inactive).

As for `COc1ccc(NC(=O)C2(C)Cc3c(-c4cccc(NC(C)=O)c4)ccnc3O2)cc1OC` (centres undefined), the activation is -0.993% (inactive).

With `COc1ccc(Cn2c(=O)oc3ccccc32)cc1`, the activation was 8.74% (inactive).

With `Cc1ccc2nc(N3C(=O)C(O)=C(C(=O)c4ccco4)C3c3cccc(O)c3)sc2c1` (centres undefined), the activation was 8.29% (inactive).

With `C=CCc1c(C)nc2cc(-c3ccccc3)[nH]n2c1=O`, the activation is 45.5% (active).

Regarding `Cc1ccc(NC(=O)CN(C)CC(=O)Nc2cccc(F)c2)cc1[N+](=O)[O-]`, the activation is -4.16% (inactive).

`Cc1ccc(Nc2ncnc3c2cnn3C)c(C)c1`: the activation is 0.858% (inactive).

In the case of `CSCCC(c1nnnn1Cc1ccccc1)N1CCN(C/C=C/c2ccccc2)CC1` (centres undefined), the activation was -2.2% (inactive).

On to `CCc1ccccc1NC(=O)CSc1nnc(-c2ccncc2)o1`, for which the activation was 0.131% (inactive).

As to `CCCCCCCCN1C(=O)[C@@H](CC(=O)N2CCN(C(=O)OCC)CC2)C[C@@]2(C(=O)OC)C1=C[C@H](C1CCCC1)O[C@@H]2C`, the activation was -4.17% (inactive).

Regarding `COc1ccccc1OCC(=O)O/N=C(\N)c1ccccn1`, the activation was 55.9% (active).

With `COc1ccc(-c2ccc3c(n2)CCCN3S(=O)(=O)c2ccc(C)cc2)cc1`, the activation is -3.98% (inactive).

Take `CCCc1cc(=O)n2[nH]c(C)c(-c3ccc(Cl)cc3)c2n1`: the activation was -2.59% (inactive).

With `O=C(NC(=O)N1CCOCC1)c1ccccc1`, the activation was -2.28% (inactive).

`Oc1c(CN2CCCC2)cc(COCc2ccccc2)c2cccnc12`: the activation was 2.52% (inactive).

For the compound `CNC(=O)c1ccc(CN(C)C(=O)c2cc(C3CC3)nc3c2cnn3C(C)C)cc1`, the activation is 7.06% (inactive).

As to `Cc1cccc(-c2noc(-c3ccc(F)cc3)n2)c1`, the activation was 51% (active).

Consider `Cc1ccc(-c2ccc(CN3C(C(C)C)C(=O)N(Cc4cn(CCC5OCCO5)nn4)CCS3(=O)=O)cc2)cc1` (centres undefined), for which the activation is -0.655% (inactive).

With `Cc1nc(C)c(-c2csc(NCCc3ccccc3)n2)s1`, the activation was 10.9% (inactive).

With `COc1ccccc1-c1cc(C(=O)N2CCCCC2)no1`, the activation was 0.293% (inactive).

As for `Cc1ccc(-c2nc(-c3ccncc3)no2)c(C)c1`, the activation is 0.571% (inactive).

Take `O=C1NC[C@H](Cc2ccc(O)cc2)N(C[C@@H]2CCCN2C[C@H](Cc2ccccc2)N2C[C@H](Cc3ccccc3)N(CC3CCCCC3)C(=O)C2=O)C1=O`: the activation was -2.18% (inactive).

For the compound `Cc1ccc(C(=O)c2c(NC(=O)c3ccncc3)sc3c2CCCC3)cc1`, the activation was 38.4% (active).

With `CC(C)[C@@H](C)/C=C/[C@@H](C)[C@H]1CC[C@@H]2[C@]1(C)CCC1[C@]23C=C[C@]2(C[C@@H](O)CC[C@]12C)N(c1ccc([N+](=O)[O-])cn1)O3` (some centres undefined), the activation was -14.5% (inactive).

With `CC(=O)c1ccc(Nc2nc(C(N)c3ccccc3Cl)cs2)cc1` (centres undefined), the activation is -4.58% (inactive).

With `NC(c1ccccc1)c1csc(NC(=O)Nc2cccc(C(F)(F)F)c2)n1` (centres undefined), the activation was -0.452% (inactive).

With `O=S(=O)([N-]c1nc2ccccc2nc1-[n+]1ccc(Cc2ccccc2)cc1)c1ccc(Br)s1`, the activation is 88.3% (active).

Turning to `CC(=O)Nc1ccc(C(=O)NNC(=O)CCCCC(=O)NNC(=O)c2ccc(NC(C)=O)cc2)cc1`, the activation was 1.15% (inactive).

Take `CCN(C(=O)CSc1ncnc2c1cnn2-c1ccccc1)C1CCS(=O)(=O)C1` (centres undefined): the activation is 0.526% (inactive).

For the compound `Cc1[nH]c2ccccc2c1/C=N\NC(=O)Cn1nnc(-c2ccccc2)n1`, the activation was -3.53% (inactive).

Consider `O=[N+]([O-])c1ccccc1N/N=C1\CCc2ccccc21`, for which the activation was 47.7% (active).

As for `COc1ccc(C(=O)Nc2nc(-c3ccc(OC)cc3)c(-c3ccc([N+](=O)[O-])cc3)s2)cc1`, the activation is -2.22% (inactive).

As for `O=[N+]([O-])c1ccc(C(S(=O)(=O)Cc2ccccc2)S(=O)(=O)Cc2ccccc2)cc1`, the activation was -5.67% (inactive).

Consider `COc1ccccc1NC(=O)/C=C/C(=O)O`, for which the activation was 0.198% (inactive).

With `CC(C)Nc1ncnc2c1ncn2[C@H]1CN(Cc2ccncc2)C[C@@H](CO)O1`, the activation was -2.99% (inactive).

On to `O=C(Nc1ccccc1)c1ccc2c(c1)OCCCO2`, for which the activation is 19.2% (inactive).

Regarding `CCOC(=O)N1CCN(C(=O)C[C@@H]2C[C@@]3(C(=O)OC)CCCCC=C3N(CCC3=CCCCC3)C2=O)CC1`, the activation is -3.76% (inactive).

Consider `CCc1nc2c(OCc3ccccc3)cccn2c1N(C)C(=O)c1ccco1`, for which the activation is -1.39% (inactive).

On to `CCCn1c(N)c(C(=O)CSc2nnc(Cc3cccs3)n2C2CC2)c(=O)[nH]c1=O`, for which the activation was 0.611% (inactive).

Take `O=C(NCCc1c[nH]c2ccccc12)c1cccc(Br)c1`: the activation is 0.278% (inactive).

For `COC(=O)[C@]12CCCCC=C1N(Cc1ccccc1)C(=O)[C@H](CC(=O)NCc1ccc(C)o1)C2`, the activation was -1.58% (inactive).

Regarding `CCOC(=O)c1c(NC(=S)SC)sc(C(=O)N2CCc3ccccc3C2)c1C`, the activation is -0.956% (inactive).

In the case of `Cc1cc(C)c(C#N)c(SCC(=O)Nc2ccccc2)n1`, the activation is 39.1% (active).

Values taken from PubChem BioAssay AID743398 (Broad Institute, 2014).
